For 104 compounds, Potency results are on record in PubChem BioAssay AID504834 (National Center for Advancing Translational Sciences (NCATS), 2011).

Hit rate of the full screen: of about 320,000 compounds, about 22,000 (6.9%) were called active. A call without a number means that no potency is given here. About 27% were inconclusive and are not listed. The call rests on the fitted dose curve; in most records, active means well fitted inhibition curve with a large enough effect; inconclusive means small, poorly fitted or top-dose-only effect, or another doubt; inactive means no such curve, though single readings can be large or run the other way. This excerpt belongs to a sample that is enriched for actives.
Potency means the concentration at half of the fitted maximal effect.

A short description of this assay: Primary qHTS for delayed death inhibitors of the malarial parasite plastid, 96 hour incubation. As to conditions: P. falciparum luciferase reporter growth; series mostly up to 28.7 µM. From the text:
The goal of this screen is to discover new antimalarial compounds that act by inhibiting the development of the apicoplast in the malarial parasite Plasmodium falciparum. The biochemical processes that make this organelle essential for erythrocytic stage parasites are not well understood. However, antibiotics such as azithromycin and tetracycline, which target the apicoplast translational machinery, have a potent antimalarial effect.
We have developed a cell-based assay that measures parasite growth based on the expression of an integrated copy of a firefly luciferase reporter. To detect small molecules that cause this "delayed death" phenotype, erythrocytes infected with the luciferase-expressing parasites were incubated with compounds for either one or two generations, corresponding to 48 and 96 hours, respectively. Compounds that inhibit parasite growth in the second generation, but not the first, should be enriched in antimalarials that target the apicoplast. Growth inhibition is detected by a decrease in luciferase activity.
Assay Provider: David Fidock and Eric Ekland, Columbia University
Keywords: NIH Roadmap, MLPCN, MLI, MLSMR, qHTS, NCGC, qHTS, malaria, luciferase, viability
Four microliters of infected erythrocytes (2% hematocrit, 0.05% parasitemia final concentration) in culture medium were dispensed and the plates incubated for 96 hours at 37 C in 5% CO2. Two microliters of luciferase detection reagent was added and luminescence was detected by a ViewLux (PerkinElmer) reader.
Regarding `CCC(C)NC(=O)c1c(N)n(/N=C/c2cccs2)c2nc3ccccc3nc12` (centres undefined), the Potency is 10.4 µM (active).
The entry for `CC(NCCc1ccc(S(N)(=O)=O)cc1)C(=O)NCc1ccccc1` (centres undefined) is “inactive”.
The entry for `CCCCC(NS(=O)(=O)c1ccc(C)cc1)C(=O)Oc1ccc2c3c(c(=O)oc2c1)CCC3` (centres undefined) is “inactive”.
The entry for `COc1ccc2c(C)cc(SCC(=O)NCC3CCCO3)nc2c1` (centres undefined) is “inactive”; for `COc1ccc(NS(=O)(=O)c2ccc(NC(=O)c3ccc(N(C)S(C)(=O)=O)cc3)cc2)cc1` it is “inactive”; for `COc1cc(C(=O)NCc2cc3cc(Cl)ccc3n2C)cc(OC)c1OC` it is “inactive”.
Take `COc1ccc(CNC(=O)CCC(=O)Nc2nnc(C(C)C)s2)cc1`: the Potency entry is “inactive”.
For `COc1cccc(NC(=O)CSc2nnc(-c3cccnc3)o2)c1` the value was “inactive”; for `CCCCC(=O)Nc1nc(C)c(-c2csc(Nc3ccc(Cl)cc3)n2)s1`, 3.29 µM (active).
For `Cc1ccc(C(=O)NCCc2nnc(SCC(=O)Nc3cccc(C(=O)O)c3)n2C)cc1` the value was “inactive”; for `CCOC(=O)C1(Cc2cccc(OC)c2)CCCN(C(=O)CCSC)C1` (centres undefined), 0.37 µM (active); for `CC(=O)c1cccc(NC(=O)C2CCN(C(=O)c3ccccc3Cl)CC2)c1`, “inactive”.
For `CC(OC(=O)CNC(=O)c1cccc(F)c1)C(=O)NC1CCCCC1C` (centres undefined) the value was “inactive”.
For `COc1ccc(OC)c(Nc2nc(-c3ccc(O)c(O)c3)cs2)c1`, the Potency entry was “inactive”.
The entry for `COC(=O)c1cc(NC(=O)c2nn(C)c(=O)c3ccccc23)cc(C(=O)OC)c1` is “inactive”; for `O=[N+]([O-])c1cc(S(=O)(=O)NCCc2ccccn2)ccc1Cl` it is “inactive”; for `COc1cc(C(=O)N(Cc2ccc(N(C)C)cc2)C2CCS(=O)(=O)C2)cc(OC)c1OC` (centres undefined) it is “inactive”.
The entry for `COC(=O)c1ccc(S(=O)(=O)N(CCO)Cc2ccccc2)n1C` is “inactive”.
The figure for `O=C(CSc1nnnn1C1CCCC1)N1CCCCC1` is 0.586 µM (active).
With `CCNC(=S)N(CCN(CC)CC)Cc1cc2cc3c(cc2[nH]c1=O)OCCO3`, the Potency entry is “inactive”.
The entry for `O=C(CNC(=O)c1ccc(Br)o1)NCC1CCCO1` (centres undefined) is “inactive”.
For `CCCCSc1nc2ccccc2[nH]1` the value was “inactive”; for `Cc1occc1C(=O)N1CCCc2ccccc21`, 10.4 µM (active).
The entry for `COc1ccc2cc(C3=CC(=O)C[C@H](c4ccc5c(c4)OCO5)C3)ccc2c1` is “inactive”; for `Cc1cc(Br)ccc1NC(=O)CN(C)C(=O)CN1C(=O)NC2(CCCC2)C1=O` it is “inactive”; for `O=C1/C(=C/c2coc3ccc(O)cc3c2=O)SC(=S)N1c1ccccc1` it is “inactive”.
Turning to `O=C(CN1C(=O)COc2ccc(Cl)cc21)Nc1ccc(N2CCOCC2)cc1`, the Potency entry was “inactive”.
For `O=C(NCCc1ccccn1)c1nc(Cn2cc([N+](=O)[O-])cn2)no1` the value was “inactive”; for `CC(C)N(Cc1ccccc1)C(=O)COC(=O)c1ccccc1SCC(=O)N1CCCC1`, “inactive”.
The entry for `COC(=O)c1sc(N2CCN(Cc3ccccc3)CC2)nc1N` is “inactive”; for `CCN(CC(=O)NCc1cccs1)C(=O)c1ccc(OC)c(S(=O)(=O)N2CCOCC2)c1` it is “inactive”; for `COc1ccc(S(=O)(=O)N2CCCC(C(=O)NCCCn3ccnc3)C2)cc1OC` (centres undefined) it is “inactive”.
The figure for `Clc1cccc(CN2COc3c(cc(Cl)c4cccnc34)C2)c1` is 0.329 µM (active).
For the compound `Cc1ccc(-n2c(SCC(=O)N/N=C/C=C/c3ccccc3[N+](=O)[O-])nc3ccccc3c2=O)cc1`, the Potency was 10.4 µM (active).
For `CC(NC(=O)c1ccco1)c1ccc2c(c1)OCO2` (centres undefined) the value was “inactive”; for `COc1ccc(-n2nc(C(=O)NCC(=O)Nc3cccc(C)n3)c3ccccc3c2=O)cc1`, “inactive”; for `CCOC(=O)c1c(CN2CCOCC2)n(-c2ccccc2)c2ccc(O)cc12`, “inactive”.
On to `O=C(O)c1ccccc1OCc1ccccc1Cl`, for which the Potency entry is “inactive”.
In the case of `Cc1ccc(-n2c(N)c(C(=O)N3CCOCC3)sc2=S)c(C)c1`, the Potency result was “inactive”.
For `CCCn1nc(C(=O)Nc2ccc3nc(C)sc3c2)c2ccccc2c1=O` the value was “inactive”; for `CCOc1ccc(CN(CCCl)CCCl)cc1C(=O)OC`, “inactive”; for `COc1ccc(OC)c(-c2csc(NC(=O)COC(=O)C3CC3)n2)c1`, “inactive”.
For `CCC(=O)N1CCCc2ccccc21` the value was “inactive”; for `CC(=O)Nc1ccc(S(=O)(=O)Nc2nc(-c3ccc(C(C)(C)C)cc3)cs2)cc1`, 1.65 µM (active); for `Clc1ccc(Cn2ncc3c(NCc4cccnc4)ncnc32)cc1`, “inactive”.
With `COc1cc([N+](=O)[O-])ccc1NC(=O)COC(=O)CCOc1ccc(C)cc1`, the Potency result is “inactive”.
The entry for `O=C(NCC(c1cccs1)N1CCOCC1)c1cc(Cl)ccc1[N+](=O)[O-]` (centres undefined) is “inactive”; for `O=C(CN(Cc1ccccc1)C(=O)CCC(=O)Nc1ccccn1)NCCc1ccccc1` it is 13.1 µM (active); for `O=C(Nc1nnc(CCN2CCCCC2)s1)c1cccc(Cl)c1` it is “inactive”.
The entry for `O=C(CCC(=O)c1cccs1)NC1CCCCCC1` is “inactive”; for `CCN(CC)C(=O)C(=O)Nc1cccc(Br)c1` it is “inactive”.
For the compound `CN(CCC1CCOCC1)C(=O)CC1C(=O)NCCN1Cc1cccc(F)c1` (centres undefined), the Potency result is “inactive”.
For `CC(C)(C)c1cc[n+](-c2[nH]c(=O)sc2/C=N/N=C(\[O-])c2ccccc2)cc1` the value was “inactive”.
For `O=C(N/N=C/c1cccnc1)c1cc2ccccc2cc1O` the value was “inactive”; for `Cc1cc2c(cc1C)N(Cc1ccccc1)C1=NCCCN12`, 7.38 µM (active).
For `COc1cc(NC(=O)CN2C(=O)NC(C)(c3ccc(OC(F)F)cc3)C2=O)cc(OC)c1OC` (centres undefined) the value was “inactive”; for `Cc1c(Cc2ccccc2)c(=O)oc2cc(OCC(N)=O)ccc12`, “inactive”.
With `COc1ccc(CN(C)C(=O)Cc2c[nH]c3ccccc23)c(OC)c1OC`, the Potency result was “inactive”.
The figure for `CC(C)OC(=O)CN1C(=O)c2ccccc2C1=O` is 7.38 µM (active); for `O=[N+]([O-])c1ccc(N2CCSCC2)cc1O` it is “inactive”; for `COc1cc2ccccc2cc1C(=O)Nc1nc(C)c(C(C)=O)s1` it is “inactive”.
For `Cc1ccc(NC(=O)Cc2nnc(SCC(=O)Nc3nncs3)n2C)cc1` the value was “inactive”; for `CC(=O)c1sc(NC(=O)CCCOc2ccccc2C)nc1C`, “inactive”; for `Cc1cc(O)ccc1-c1cnc2ccccc2n1`, 2.62 µM (active).
For `CCn1c(SCC(=O)c2ccc3ccccc3c2)nnc1-c1cccs1` the value was “inactive”; for `Cc1cccc(-n2c(N)c(C(=O)N3CCN(C)CC3)sc2=S)c1`, “inactive”.
Consider `O=C(OCC(=O)N1CCN(C(=O)c2ccco2)CC1)c1cccc(O)c1`, for which the Potency entry was “inactive”.
Turning to `COC(=O)c1ccc(/C=C2/C(=O)Oc3ccccc32)cc1`, the Potency entry is “inactive”.
In the case of `COc1ccc(CN(C)C(=O)c2cc(-c3ccc(C)cc3C)nc3ccccc23)c(OC)c1OC`, the Potency is 13.1 µM (active).
For `Nn1c(Cc2cccc3ccccc23)nnc1SCC(=O)N1CC(=O)Nc2ccccc21` the value was “inactive”.
For `O=C1[C@@H]2C(c3cccnc3)=NO[C@@H]2C(=O)N1c1ccc(Cl)cc1Cl` the value was “inactive”.
The entry for `COc1ccc2oc(=N)c(C(=O)Nc3ccc(Br)cc3)cc2c1` is “inactive”; for `O=C(c1cc2ccccc2s1)N1CCN(c2ccccn2)CC1` it is “inactive”; for `CCCN(CC(=O)Nc1ccccc1C)C(=O)c1ccc2[nH]c3c(c2c1)CC(C)CC3` (centres undefined) it is 13.1 µM (active).
As for `CC(=O)Nc1cccc(-c2cnc3ccccc3n2)c1`, the Potency result was “inactive”.
For `Cc1ccc(F)cc1NC(=O)N1CCCN(c2ccc(C(F)(F)F)cn2)CC1` the value was “inactive”; for `Cc1nc(C)c(-c2csc(NCCc3ccccc3)n2)s1`, “inactive”.
Take `CC(NC(=S)Nc1ccc(S(N)(=O)=O)cc1)c1ccc2c(c1)OCO2` (centres undefined): the Potency is 4.65 µM (active).
The entry for `CCCc1c(C(=O)N/N=C(\C)CCc2ccc(OC)cc2)nnn1-c1nonc1N` is “inactive”; for `CC(=O)Nc1ccc(S(=O)(=O)NCC2CCC(C(=O)NCCc3ccccc3)CC2)cc1` (centres undefined) it is “inactive”; for `O=C(C1CCC1)N1CCN(c2ccccc2)CC1` it is “inactive”.
As for `CCOc1ccc(S(=O)(=O)N2CCC(c3ccccc3)CC2)cc1C(=O)O`, the Potency result was “inactive”.
For `CC1(C)NC(=O)N(CC(=O)Nc2cc(C(F)(F)F)cc(C(F)(F)F)c2)C1=O` the value was “inactive”; for `O=C(Cc1ccc(Br)cc1)NCCN1CCOCC1`, “inactive”; for `O=S1(=O)N=C(N(CCO)/N=C/c2ccccc2F)c2ccccc21`, “inactive”.
For `COC(=O)C1=C(C)Nc2ncnn2C1c1cccnc1` (centres undefined) the value was “inactive”; for `O=C(Nc1cccc([N+](=O)[O-])c1)N1CCc2ccccc2C1`, “inactive”.
The entry for `O=C(NC1CCCC1)C(c1c(F)cccc1Cl)N(C(=O)c1csnn1)C1CC1` (centres undefined) is “inactive”; for `O=C(CSc1nnc(-c2cccs2)n1Cc1ccccc1)N1CCc2ccccc2C1` it is 10.4 µM (active).
Take `CCOC(=O)CN1C(=O)C(=O)c2cc(C)ccc21`: the Potency result was “inactive”.
The entry for `CSc1ncc(C(=O)NCCCc2ccccc2)c(C)n1` is “inactive”; for `COc1ccc(S(=O)(=O)n2cnc3ccccc32)c(C)c1` it is “inactive”.
The entry for `CCn1c(SCC(=O)NC2CCCC2)nnc1-c1ccoc1C` is “inactive”; for `CCC(CC)C(=O)N1CC(=O)Nc2ccc(Br)cc2C1c1ccccc1` (centres undefined) it is 8.28 µM (active).
For `CCN(CC(=O)Nc1cc(Cl)ccc1C)C(=O)CN1C(=O)NC2(CCCC2)C1=O` the value was “inactive”.
With `Cc1ccc(Nc2ncnc3c2cnn3C)c(C)c1`, the Potency entry was “inactive”.
The entry for `O=C(Nc1nc(-c2ccncc2)cs1)C1COc2ccccc2O1` (centres undefined) is “inactive”; for `COCCn1c(SCC(=O)Nc2cc(Cl)ccc2OC)nc2c(c1=O)SC(C)C2` (centres undefined) it is 3.7 µM (active); for `CC1(C)O[C@H]2CC(=O)OCC23[C@H]2CC[C@@]4(C)[C@H](c5ccoc5)OC(=O)[C@H]5O[C@]54[C@]2(C)C(=O)C[C@@H]13` (some centres undefined) it is “inactive”.
The figure for `O=C(NNc1c2ccccc2nc2ccccc12)c1cc2ccccc2cc1O` is 3.7 µM (active); for `FCOC(C(F)(F)F)C(F)(F)F` it is “inactive”.
With `Cc1ccc(C(O)P(=O)(OC(C)C)c2ccc(N(C)C)cc2)cc1` (centres undefined), the Potency result is “inactive”.
The figure for `CCOC(=O)C1(Cc2ccccc2C)CCCN(C(=O)CCc2c(C)noc2C)C1` (centres undefined) is 11.7 µM (active); for `Cc1ccc(-c2nnc(C)c(N3CC(C)OC(C)C3)n2)cc1` (centres undefined) it is “inactive”.
